According to the supplement of paper PMC13380429:
Unmarked numbers belong to inactive results.

Tested on: Vero E6 infected with SARS-CoV-2
Assay: inhibition of SARS-CoV-2 cytopathic effect; higher = more antiviral protection, active = above 15
Settings: 48 h

Compound	inhibition of SARS-CoV-2 cytopathic effect (1 nM)	inhibition of SARS-CoV-2 cytopathic effect (8.33 nM) [%]	inhibition of SARS-CoV-2 cytopathic effect (100 nM) [%]	inhibition of SARS-CoV-2 cytopathic effect (833.33 nM) [%]	inhibition of SARS-CoV-2 cytopathic effect (10000 nM) [%]
O=C(O)c1ccc(OCCn2ccnc2)cc1 [dazoxiben]	1.06%	2.92	3.5	-0.21	-0.65
O[C@@H](CN1CCNCC1)Cn1c2ccc(Br)cc2c2cc(Br)ccc21 [BAX-channel-blocker]	10.2%	4.29	2.27	2.49	-21.9
C#C[C@]1(O)CC[C@H]2[C@@H]3CCC4=CC(=NO)CC[C@@H]4[C@H]3CC[C@@]21CC (mixture of isomers) [norelgestromin]	-0.39%	-1.06	1.68	2.43	2.14
C/C(=C(\CCOP(=O)(O)O)SC(=O)c1ccccc1)N(C=O)Cc1cnc(C)nc1N [benfotiamine]	0.45%	2.17	2.51	1.61	0.69
CCN(CC)C(C)C(=O)c1ccccc1 (stereo not given) [amfepramone]	-1.18%	1.39	-1.99	1.34	-0.09
CO[C@@]1(NC(=O)CSCC#N)C(=O)N2C(C(=O)O)=C(CSc3nnnn3C)CS[C@@H]21 [cefmetazole]	1.84%	1.39	1.15	2.93	2.49
OC[C@H]1O[C@@H](Oc2ccc(O)cc2)[C@H](O)[C@@H](O)[C@@H]1O [arbutin]	-0.81%	0.67	0.6	-2.34	0.83
COc1ccc2c(O[C@@H]3C[C@H]4C(=O)N[C@]5(C(=O)NS(=O)(=O)C6CC6)C[C@H]5/C=C\CCCCN(C)C(=O)[C@@H]4C3)cc(-c3nc(C(C)C)cs3)nc2c1C [simeprevir]	-0.41%	3.7	2.68	-2.31	2.37
CN1C2C=C(c3sccc3Br)CC1CC2 (stereo not given)	24.2% (active)	-2.54	-0.99	-2.31	3.11
CN(C)CCCN1c2ccccc2CCc2ccccc21 [imipramine]	-4.38%	1.76	-1.33	-2.74	-4.2
CC(=O)[C@@]1(O)CC[C@H]2[C@@H]3C=C(Cl)C4=CC(=O)[C@@H]5C[C@@H]5[C@]4(C)[C@H]3CC[C@@]21C	-4.45%	-5.77	-6.29	-6.05	-4.41
O=NN(CCCl)C(=O)NC1CCCCC1 [lomustine]	-1.8%	1.26	1.76	2.26	-0.14
N[C@H]1C[C@@H]1c1ccccc1 (racemic) [tranylcypromine]	0.8%	-0.11	-0.1	0.19	2.21
Nc1nccs1 [aminothiazole]	-0.84%	1.04	0.28	2.14	1.48
C[C@H](Cn1cnc2c(N)ncnc21)OCP(=O)(O)O [tenofovir]	-0.47%	-2.44	-1.27	0.5	0.69
COC(c1ccccc1)(c1ccccc1)[C@H](Oc1nc(C)cc(C)n1)C(=O)O [ambrisentan]	-4.05%	-0.7	-1.38	-0.18	-3.02
C[C@]12CCC(=O)C=C1[C@@H]1C[C@@H]1[C@H]1[C@@H]3[C@@H]4C[C@@H]4[C@@]4(CCC(=O)O4)[C@@]3(C)CC[C@@H]12 [drospirenone]	-10.6%	-1.07	-3.16	0.94	5.09
Cc1ccccc1-n1c(CF)nc2ccc(N)cc2c1=O [afloqualone]	-0.9%	0.95	-0.71	-0.49	1.46
CCCCCCCCCCCCCCCC(=O)C(F)(F)F	-1.4%	0.3	-10.8	-13.2	-0.25
CN(C)CCCN1c2ccccc2Sc2ccc(Cl)cc21 [chlorpromazine]	-0.39%	2.71	1.5	2.32	7.04

Compound	inhibition of SARS-CoV-2 cytopathic effect (1 nM)	inhibition of SARS-CoV-2 cytopathic effect (8.33 nM) [%]	inhibition of SARS-CoV-2 cytopathic effect (100 nM) [%]	inhibition of SARS-CoV-2 cytopathic effect (833.33 nM) [%]	inhibition of SARS-CoV-2 cytopathic effect (10000 nM) [%]
CCCCCCc1ccc(O)cc1O.Nc1c2ccccc2nc2ccccc12 [acrisorcin]	1.59%	2.93	1.22	3.53	-18.5
N=C(N)NN=C1C=CC(=NNC(N)=S)C=C1 [ambazone]	1.75%	1.52	1.46	1.18	-0.05
CCN[C@H]1C[C@H](C)S(=O)(=O)c2sc(S(N)(=O)=O)cc21 [dorzolamide]	-0.7%	-3.23	-4.56	-1.92	-1.06
COC1=C[C@@H]2[C@@H]3Cc4ccc(OC)c(O)c4[C@]2(CCN3C)CC1=O [sinomenine]	-1.85%	0.19	-1.8	2.51	0.68
C[C@@H]1C[C@H]2[C@@H]3C[C@H](F)C4=CC(=O)C=C[C@]4(C)[C@@]3(F)[C@@H](O)C[C@]2(C)[C@@]1(O)C(=O)COC(=O)C(C)(C)C [flumethasone-pivalate]	-0.06%	-2.13	-1.68	-1.81	6.04
CC(=O)[C@]1(N)Cc2c(O)c3c(c(O)c2[C@@H](O[C@H]2C[C@H](O)[C@H](O)CO2)C1)C(=O)c1ccccc1C3=O [amrubicin]	2.67%	-2.31	-3.18	-3.9	-0.58
O=c1[nH]nc2c3c(cccc13)N=C(CN1Cc3ccccc3C1)N2	0.7%	-0.79	0.78	0.24	1.13
C[N+]1(C)[C@@H]2CC[C@H]1C[C@@H](OC(=O)C(CO)c1ccccc1)C2 (stereo not given in full) [methylatropine-nitrate]	1.74%	2.06	2.14	4.12	3.88
CC(=O)N[C@@H](CC(C)C)C(=O)O [acetyl-l-leucine]	1.37%	-0.18	-0.14	-1.79	-0.49
CC(C)NCC(O)c1ccc(N)c(C#N)c1 (stereo not given) [cimaterol]	6.86%	6.95	10.5	3.99	4.49
Cc1ccc(F)cc1C(=O)Nc1ccc(C(=O)N2Cc3cccn3Cc3ccccc32)c(Cl)c1 [lixivaptan]	-2.22%	2.67	2	1.18	-0.31
Cn1c(=O)c2c(ncn2CCOC(=O)C(C)(C)Oc2ccc(Cl)cc2)n(C)c1=O [etofylline-clofibrate]	4.94%	3.79	1.68	2.56	-0.53
CNc1ccc([N+](=O)[O-])cc1-n1cnc(-c2ccc(C(F)(F)F)cc2)c1	1.34%	1.42	0.62	1.02	-0.19
NC(=O)CC[C@H](N)C(=O)O [L-glutamine]	0.7%	2.45	0.59	0.71	-2.64
Cn1c(Nc2ccc(C(F)(F)F)cc2)nc2cc(Oc3ccnc(-c4ncc(C(F)(F)F)[nH]4)c3)ccc21	0.79%	1.69	0.4	0.16	4.48
N[C@@H](CS(=O)O)C(=O)O [L-cysteinesulfinic-acid]	0.48%	0.74	1.16	-1.19	2.03
CC(Oc1ccc(O)cc1)(P(=O)(O)O)P(=O)(O)O	-3.21%	-1.85	3.91	-1.36	-1.37
Oc1c(CN2CCCC2)cc(COCc2ccccc2)c2cccnc12	-1.11%	-0.88	0.87	-0.42	2.93
NC(=O)CN1CC(O)CC1=O (stereo not given) [oxiracetam]	1.13%	0.12	0.71	4.22	0.29
C[N+]1(C)[C@@H]2C[C@@H](OC(=O)C(O)(c3cccs3)c3cccs3)C[C@H]1[C@@H]1O[C@@H]12 [tiotropium]	0.89%	-2.54	-2.45	-5.08	-3.35
